{"source": "PubChem BioAssay AID504834", "about": "(National Center for Advancing Translational Sciences (NCATS), 2011)", "note": "In all, about 320,000 compounds went through this assay and about 22,000 (6.9%) were called active. Another 27% or so got no clear call; they are omitted. This excerpt belongs to a sample that is enriched for actives. A number with no mark means an inactive call. The call rests on the fitted dose curve; in most records, active means well fitted inhibition curve with a large enough effect; inconclusive means small, poorly fitted or top-dose-only effect, or another doubt; inactive means no such curve, though single readings can be large or run the other way. On the % scale 0 is the no-effect control and ±100 the full control effect; potency means the concentration at half of the fitted maximal effect.", "data": [{"experiment": "Primary qHTS for delayed death inhibitors of the malarial parasite plastid, 96 hour incubation", "settings": "P. falciparum luciferase reporter growth; series mostly up to 28.7 µM; activity change, negative = inhibition: at the top concentration", "summary_of_the_method": "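Readout is luminescence from an integrated firefly luciferase in P. falciparum. Red cells, 2% hematocrit and 0.05% parasitemia final, were cultured with compound through two parasite generations (96 hours) at 37 C, 5% CO2.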", "units": {"activity change, negative = inhibition": "%"}, "values": [{"smiles": "Cc1nc(C(=O)Nc2ccc(Cl)cc2)sc1C1(C)CC(c2ccccc2)=NO1", "note": "(stereo not drawn)", "activity change, negative = inhibition": -1.05}, {"smiles": "COc1ccc(Cn2c(=S)[nH]c3cc(C(=O)NCCCN4CCOCC4)ccc3c2=O)cc1", "activity change, negative = inhibition": 12.8}, {"smiles": "CCOc1cc(/C=N/NC(=O)c2ccc(CSc3nncn3C)cc2)ccc1OCC(=O)N1CCOCC1", "Potency": "11.7 µM (active)"}, {"smiles": "O=C(O)c1cc(S(=O)(=O)N(Cc2ccccc2)c2cccc(C(F)(F)F)c2)ccc1Cl", "activity change, negative = inhibition": -25.6}, {"smiles": "COc1cc(/C=N/Nc2nc3ccccc3s2)ccc1O", "activity change, negative = inhibition": 155}, {"smiles": "CCOC(=O)c1ccccc1NS(=O)(=O)c1c(C)nc2sccn2c1=O", "Potency": "14.7 µM (active)"}, {"smiles": "COc1ccccc1C(=O)NC(=O)COC(=O)c1ccco1", "activity change, negative = inhibition": 53.6}, {"smiles": "CN1CCN(c2ncc3c(n2)CC(c2ccccc2F)CC3=O)CC1", "note": "(stereo not drawn)", "activity change, negative = inhibition": 40.8}, {"smiles": "COC(=O)c1ccc(C23CC4(C2)[C@H](CN(Cc2cccnc2)[C@@H]4c2ccccc2)C3c2ccc(Cl)nc2)cc1", "note": "(stereo partly drawn)", "Potency": "2.33 µM (active)"}, {"smiles": "CC1=NN(C(N)=S)C(=O)C1N=Nc1cc(Cl)ccc1Cl", "note": "(stereo not drawn)", "activity change, negative = inhibition": 16.9}, {"smiles": "Cc1cccc(S(=O)(=O)CC(=O)Nc2nc(-c3ccccc3)cs2)c1", "activity change, negative = inhibition": -14.2}, {"smiles": "O=C(/C=C/c1ccc(Cl)c([N+](=O)[O-])c1)c1cccnc1", "activity change, negative = inhibition": 18.1}, {"smiles": "Cc1nn(C)c(Cl)c1CN1CCC(Oc2ccc(C(=O)N3CCCC3)cc2)CC1", "activity change, negative = inhibition": 50}, {"smiles": "CC(C(=O)N1CCN(c2ccccc2F)CC1)c1ccc([N+](=O)[O-])cc1", "note": "(stereo not drawn)", "Potency": "9.28 µM (active)"}, {"smiles": "NC(N)=Nc1nc(-c2ccccc2)c2cc(Cl)ccc2n1", "activity change, negative = inhibition": 51.4}, {"smiles": "Nc1nnc(SCC(=O)NC2CCCc3ccccc32)s1", "note": "(stereo not drawn)", "activity change, negative = inhibition": -8.49}, {"smiles": "COC(=O)c1ccc(CSc2nnc(NC(C)C)s2)cc1", "activity change, negative = inhibition": -3.42}, {"smiles": "CCCOc1ccc(N/C=C/C(=O)C(C)(C)C)cc1", "activity change, negative = inhibition": -2.54}, {"smiles": "COc1cccc(CN(C)CC2CCCN(CCc3ccc(Cl)cc3)C2)c1OC", "note": "(stereo not drawn)", "Potency": "2.94 µM (active)"}, {"smiles": "Cc1cnc(C(=O)Oc2cccc(Cl)c2Cl)cn1", "activity change, negative = inhibition": 34.7}, {"smiles": "CN(CC(=O)NC1CCCCC1)S(=O)(=O)c1cccc2cccnc12", "activity change, negative = inhibition": 22.2}, {"smiles": "[O-][N+]12CCCCC1CCCC2CO", "note": "(stereo not drawn)", "activity change, negative = inhibition": 2.61}, {"smiles": "CCC(C(=O)NCCC(C)C)N(Cc1ccccc1Cl)C(=O)c1snc(C(N)=O)c1N", "note": "(stereo not drawn)", "activity change, negative = inhibition": -16.7}, {"smiles": "COc1ccc2cc(C(=O)C3CCCN(C(=O)c4sc(C)nc4C)C3)ccc2c1", "note": "(stereo not drawn)", "Potency": "13.1 µM (active)"}, {"smiles": "CCOC(=O)c1sc2nc(C)[nH]c(=O)c2c1C", "activity change, negative = inhibition": -1.31}, {"smiles": "CN(C)S(=O)(=O)c1ccc(C(=O)NCCN=C2NS(=O)(=O)c3ccccc32)cc1", "activity change, negative = inhibition": 34.3}, {"smiles": "COc1ccccc1NC(=O)CSc1nc2sc(C)c(C)c2c(=O)n1Cc1ccco1", "activity change, negative = inhibition": 19.6}, {"smiles": "NS(=O)(=O)c1ccc(CNC(=O)c2cccc(S(=O)(=O)N3CCc4ccccc43)c2)cc1", "activity change, negative = inhibition": -17.5}, {"smiles": "CC(C)c1ccc(C2C(C(=O)c3ccco3)=C(O)C(=O)N2CC2CCCO2)cc1", "note": "(stereo not drawn)", "activity change, negative = inhibition": -16}, {"smiles": "CCn1c(SCC(=O)NC2=NCCS2)nnc1C(C)NC(=O)c1ccccc1F", "note": "(stereo not drawn)", "activity change, negative = inhibition": 19.2}, {"smiles": "COc1ccc2c(c1)C(NS(=O)(=O)OCC(Cl)(Cl)Cl)CCC2", "note": "(stereo not drawn)", "activity change, negative = inhibition": 12.5}, {"smiles": "Cc1c(NC(=S)Nc2ccccc2)c(=O)n(-c2ccccc2)n1C", "activity change, negative = inhibition": 8.46}, {"smiles": "CC(C)(C)C1CCc2c(sc3nc(SCC(N)=O)nc(N)c23)C1", "note": "(stereo not drawn)", "Potency": "9.28 µM (active)"}, {"smiles": "OCC(CO)NC1C[C@](O)(CO)[C@@H](O)[C@H](O)[C@H]1O", "note": "(stereo partly drawn)", "activity change, negative = inhibition": 14.3}, {"smiles": "CC(CCN1CCN=C1N(C)C)c1ccccc1", "note": "(stereo not drawn)", "activity change, negative = inhibition": 0}, {"smiles": "COc1ccc(C(=O)Nc2ccc3nc(N4CCCCC4)cc(C)c3c2)cc1OC", "Potency": "11.7 µM (active)"}, {"smiles": "O=C(Nc1cccc2ncccc12)c1ccc(-c2ccc(Cl)cc2Cl)o1", "activity change, negative = inhibition": 12.7}, {"smiles": "O=C(NCc1cccc(C(F)(F)F)c1)c1cccc(S(=O)(=O)N2CCN(Cc3ccccc3)CC2)c1", "activity change, negative = inhibition": -17.2}, {"smiles": "CC1(C)Cc2cccc(OCC(=O)Nc3nccs3)c2O1", "activity change, negative = inhibition": -12}, {"smiles": "Cc1c(C(=O)N(C)CCc2cnn(C)c2)oc2c(F)cccc12", "activity change, negative = inhibition": 18.4}, {"smiles": "Cc1ccc(OCC(=O)OC(C)CN(C)Cc2ccccc2)cc1", "note": "(stereo not drawn)", "activity change, negative = inhibition": 8.03}, {"smiles": "Cn1c(SCC(=O)Nc2ccc(N3CCOCC3)cc2)nnc1C(F)(F)F", "activity change, negative = inhibition": -8.65}, {"smiles": "CCOc1ccc(NC(=O)CC(Cc2ccc(Cl)cc2)C(=O)O)cc1", "note": "(stereo not drawn)", "activity change, negative = inhibition": -6.41}, {"smiles": "COc1ccccc1OCCNC(=O)CCNC(=O)c1ccccc1Cl", "activity change, negative = inhibition": -22.2}, {"smiles": "COc1ccc(N2CCN(C(=O)Cn3cnc4sc(C)c(S(=O)(=O)N5CCOCC5)c4c3=O)CC2)cc1", "activity change, negative = inhibition": -2.58}, {"smiles": "O=C(COC(=O)CCOc1ccccc1)Nc1cc(S(=O)(=O)N2CCCCC2)ccc1Cl", "activity change, negative = inhibition": 12.7}, {"smiles": "NC(=O)c1ccc(CN2CCC(Cc3ccccc3)CC2)cc1", "activity change, negative = inhibition": -16.8}, {"smiles": "CC(C)C[C@H](NC(=O)[C@@H]1O[C@H]1C(=O)O)C(=O)NCCCCN=C(N)N", "Potency": "3.29 µM (active)"}, {"smiles": "CC(=O)N1CCc2c(sc(NC(=O)CCS(=O)(=O)c3ccc(C)cc3)c2C(N)=O)C1", "activity change, negative = inhibition": -29.3}, {"smiles": "C[C@@H]1O[C@@H](OC[C@H]2O[C@@H](Oc3c(-c4ccc(O)cc4)oc4cc(O)cc(O)c4c3=O)[C@H](O)[C@@H](O)[C@@H]2O)[C@H](O)[C@H](O)[C@H]1O", "activity change, negative = inhibition": 41.3}, {"smiles": "COc1cc(OC)cc(-c2c(-c3cccs3)c3cc(-c4ccc(OC)cc4F)ccc3n2C)c1", "Potency": "5.86 µM (active)"}, {"smiles": "COC(=O)Cn1cnc2scc(-c3ccc(C)c(C)c3)c2c1=O", "Potency": "10.4 µM (active)"}, {"smiles": "Cc1cccc(NC(=O)N2CCCCCC2)c1C", "activity change, negative = inhibition": 95.6}, {"smiles": "O=C(Nc1ccccc1)/C(=C\\c1ccco1)NC(=O)c1ccco1", "activity change, negative = inhibition": 14.6}, {"smiles": "COCCN(C(=O)COC(=O)Cc1cccc(OC)c1)c1c(N)n(Cc2ccccc2)c(=O)[nH]c1=O", "activity change, negative = inhibition": 0.297}, {"smiles": "CC[C@]1(O)C[C@@H]2CN(CCc3c([nH]c4ccccc34)[C@@](C(=O)OC)(c3cc4c(cc3OC)N(C)[C@H]3[C@@](O)(C(=O)OC)[C@H](OC(C)=O)[C@]5(CC)C=CCN6CC[C@]43[C@@H]65)C2)C1", "Potency": "0.147 µM (active)"}, {"smiles": "Cc1cccc(C(=O)OC(C)C(=O)NC2CCCc3ccccc32)c1O", "note": "(stereo not drawn)", "activity change, negative = inhibition": 92.5}, {"smiles": "CCc1cc(-c2nnc(SCC(=O)NC3CC3)n2C)cs1", "activity change, negative = inhibition": 0.597}, {"smiles": "CCCCN(C(=O)c1ccc(S(=O)(=O)N2CCOCC2)cc1)C1CCS(=O)(=O)C1", "note": "(stereo not drawn)", "activity change, negative = inhibition": 22}, {"smiles": "O=C(/C=C/c1ccc2c(c1)OCCO2)c1ccc(O)cc1", "activity change, negative = inhibition": 144}, {"smiles": "CSc1ccccc1NC(=O)C(C)N1C(=O)c2ccccc2S1(=O)=O", "note": "(stereo not drawn)", "activity change, negative = inhibition": 18.5}, {"smiles": "CC(=O)Nc1ccc(NC(=O)C(NS(=O)(=O)c2ccc3c(c2)OCCO3)C(C)C)cc1", "note": "(stereo not drawn)", "Potency": "inactive"}, {"smiles": "O=S(=O)(Nc1ccccc1Cl)c1cccc2nsnc12", "activity change, negative = inhibition": -16.2}, {"smiles": "O=C(c1ccc(OC2CCN(C/C=C/c3ccc(F)cc3)CC2)cc1)N1CCCCC1", "activity change, negative = inhibition": 27}, {"smiles": "CC(=O)N1CCN(C(=O)Nc2cccc(C(F)(F)F)c2)CC1", "activity change, negative = inhibition": -7.32}, {"smiles": "O=C(Oc1ccc(F)cc1)N1CCOCC1", "activity change, negative = inhibition": 56.1}, {"smiles": "CC(C(=O)NC1CCS(=O)(=O)C1)N1C(=O)/C(=C/c2ccc(Cl)cc2)SC1=S", "note": "(stereo not drawn)", "activity change, negative = inhibition": -0.569}, {"smiles": "O=C(OCC(=O)N1CCOCC1)c1ccc2ccccc2c1", "activity change, negative = inhibition": 35.2}]}]}
